Most compounds without a hit are left out; they make up all but 3.5% or so of the library.
KCNK9 inh = KCNK9 potassium channel inhibitors, primary screen, HEK293 cells, thallium flux. Potassium channel subfamily K member 9 (Homo sapiens), Q9NPC2. FluxOR thallium flux fluorescence; hits give low values. B-score at 10 µM. 310,000 tested, 1.2% active. AID 488922, 2010;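 active = ratio B-score over 3 SD below the library mean, with starting fluorescence within 5 SD of its mean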;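 note: negative B-score means less thallium flux so channel inhibition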
TMEM16A inh = TMEM16A chloride channel inhibitors, primary screen, cell-based, HTS. normalized B-score (activity score, 25-100; higher = stronger inhibition) at 10 µM. 310,000 tested, 1.2% active. Anoctamin-1 (Mus musculus), Q8BHY3. AID 588511, 2011. HEK293 TMEM16A/YFP iodide influx fluorescence, ionomycin;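 active = ratio plate-corrected score three or more library SD toward inhibition, starting fluorescence score within five deviations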;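 note: score derived from kinetic fluorescence span divided by baseline fluorescence per well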
ANO1 activ = TMEM16A chloride channel activators or potentiators, primary screen, cell-based, HTS | Anoctamin-1 (Mus musculus), Q8BHY3 | HEK293 TMEM16A/YFP-H148Q/I152L, iodide quench fluorescence; hits give low values | B-score at 10 µM | 340,000 tested, 0.3% active | AID 623877, 2012;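 active = fluorescence-ratio B-score plate-corrected deviation score at least 3 library SD below zero, with starting fluorescence score within 5 deviations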;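 note: channel opened by trigger with iodide after compound preincubation; score built on the fluorescence ratio of max minus min over baseline; more negative score means more quench and so TMEM16A activation or potentiation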
KCNK3 block = human KCNK3 channel inhibitors, primary screen, CHO cells, FluxOR thallium flux, B-score. Potassium channel subfamily K member 3 (Homo sapiens), O14649. B-score at 10 µM. 340,000 tested, 0.84% active. FluxOR fluorescence; hits give low values;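 active = B-score under library mean minus 4 SD, starting fluorescence ratio at most library mean plus 5 SD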;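 note: more negative B-score means stronger inhibition of thallium flux through KCNK3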
Kir21 block = inhibitors of mouse Kir2.1 inward-rectifier potassium channel; Inward rectifier potassium channel 2 (Mus musculus), P35561; AID 1672, 2009; 310,000 tested, 0.85% active; HEK293-Kir2.1, FluxOR thallium flux fluorescence; hits give low values; B-score at 10 µM;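 active = fluorescence ratio B-score at or below minus 3 SD of library scores, with starting-brightness B-score within 2 SD, cut at about -4.2 in these data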;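 note: channel flux triggered by added potassium and thallium sulfate stimulus; B-score of peak minus minimum fluorescence over baseline after thallium stimulus; more negative B-score means stronger Kir2.1 block with less thallium influx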
Target sequence (P35561 whole entry, looked up): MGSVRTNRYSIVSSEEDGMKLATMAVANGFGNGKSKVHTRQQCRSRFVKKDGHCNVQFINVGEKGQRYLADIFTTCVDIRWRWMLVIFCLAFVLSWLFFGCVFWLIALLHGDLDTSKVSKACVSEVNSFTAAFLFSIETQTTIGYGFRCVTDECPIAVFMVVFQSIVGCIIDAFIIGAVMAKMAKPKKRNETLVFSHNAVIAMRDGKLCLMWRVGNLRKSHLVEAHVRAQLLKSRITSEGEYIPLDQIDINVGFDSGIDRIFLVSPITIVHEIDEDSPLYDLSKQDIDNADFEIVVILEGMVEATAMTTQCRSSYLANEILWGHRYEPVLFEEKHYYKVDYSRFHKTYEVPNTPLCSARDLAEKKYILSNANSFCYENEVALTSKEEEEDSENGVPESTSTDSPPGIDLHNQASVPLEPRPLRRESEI
* marks the source's active call; other numbers are inactive results; i = inactive; . = not tested or not shown.

SMILES	KCNK9 inh	TMEM16A inh	ANO1 activ	KCNK3 block	Kir21 block
OC(CNCc1ccc(F)cc1)(c1ccccc1)c1ccc(F)cc1 (configuration not stated)	i	i	i	i	-6.5*
O=C(/C=C/c1ccccc1)NCc1ccco1	i	i	i	i	-0.32
COc1ccc(C2c3c(-c4ccccc4O)n[nH]c3C(=O)N2Cc2ccco2)cc1 (configuration not stated)	i	i	i	i	-0.07
COc1ccc(-c2nnn(CC(=O)N3CCN(c4ccc(F)cc4)CC3)n2)cc1	i	i	i	i	0.41
CC1=CC(C)(C)N(S(=O)(=O)c2ccc(F)cc2)c2ccc(C)cc21	i	i	i	i	0.23
Cc1ccccc1NC(=S)Nc1ccc(Br)cc1	i	i	i	i	-0.18
CCOc1cccc(-c2c(C(=O)N/N=C(\C)c3ccccn3)nnn2-c2nonc2N)c1	-7*	i	i	i	-0.5
COc1ccc(C=O)cc1CSc1nnc(COc2cccc3cccnc23)o1	i	i	i	i	-4.9*
O=C1CC(c2ccncc2)c2cc3c(cc2N1)OCCO3 (configuration not stated)	i	i	i	i	0.55
OC(CNC1CCCc2ccccc21)COc1c(Cl)cccc1Cl (configuration not stated)	i	i	i	i	-8.9*
O=C(CCC(=O)N1CCOc2ccc(Cl)cc21)NCCCN1CCC(Cc2ccccc2)CC1	i	i	i	i	-6.6*
CC(C)CC(COCc1ccc(C(F)(F)F)cc1)N1CCN(C(=O)c2ccc(C(F)(F)F)cc2)CCC1=O (configuration not stated)	-7.1*	i	i	i	0.14
Cn1c(=O)[nH]c(Nc2ccccc2)c([N+](=O)[O-])c1=O	i	i	i	i	1.4
COc1ccc2[nH]c3c(c2c1)CCN1C(=O)C(CC(=O)NCCC2=CCCCC2)C[C@H](C(=O)N2CCOCC2)[C@@]31C (some centres not stated)	.	.	.	i	.
COc1cccc(N2CCc3c(C)nc4ccc(Cl)cc4c32)c1	i	i	i	i	-14*
C(#CCN1CCCC1)CC(c1ccccc1)c1ccccc1	i	i	i	i	-10*
Cc1ccc(S(=O)(=O)/C(C#N)=C/c2c(N3CCN(Cc4ccccc4)CC3)nc3ccccn3c2=O)cc1	i	i	i	-11*	-2.5
COc1cc(/C=C2/CC/C(=C/c3ccc(O)c(OC)c3)C2=O)ccc1O	-7.4*	i	-13*	-9.1*	-4
CC1(C(=O)NCCOc2ccccc2Cl)CC1(Cl)Cl (configuration not stated)	i	i	i	i	-0.81
COc1ccccc1-c1nnc2sc(-c3cc4ccccc4o3)nn12	i	100*	i	i	-1.3
COc1ccc(N2CCN(C(=O)CCC(=O)N3CC(C)Oc4ccccc43)CC2)cc1 (configuration not stated)	i	i	i	i	-1.1
CCCCn1c(NC(=O)c2ccc(F)cc2)c(C#N)c2nc3ccccc3nc21	i	100*	.	.	-1.5
O=C(COC(=O)c1ccc(S(=O)(=O)C(F)F)cc1)Nc1cccnc1Cl	i	i	i	i	-5.4
O=C1CC(c2ccc3c(c2)OCO3)c2cc3c(cc2N1)OCCO3 (configuration not stated)	i	i	-5.1*	i	-1.5
CCCOC(=O)C(C)n1cnc2scc(-c3ccc(C)cc3)c2c1=O (configuration not stated)	i	i	i	i	-3
SMILES	KCNK9 inh	TMEM16A inh	ANO1 activ	KCNK3 block	Kir21 block
COc1cc(C(=O)NCC(=O)N2CCN(S(=O)(=O)c3ccccc3C(F)(F)F)CC2)cc(OC)c1OC	.	.	i	i	.
O=C(Nc1ccc(OC(F)F)cc1)Nc1cccc(C(F)(F)F)c1	i	i	i	i	-0.01
CCOC(=O)c1ccc(N2CCN(c3cc(C)ccc3C)CC2)c(N)c1	-6.8*	i	i	i	0.27
CC(=O)N1CCOc2ccc(S(=O)(=O)NCc3ccccc3Cl)cc21	i	i	i	i	-2.6
CCCN(c1ccccc1F)S(=O)(=O)c1cc(-c2cc(C)no2)ccc1OC	-7.8*	i	i	i	-1.2
CCCCC(=O)NC1(C(F)(F)F)NC(=O)N(Cc2ccccc2)C1=O (configuration not stated)	i	i	i	i	0.02
Cc1nnc(SCC(=O)NCc2ccccc2Cl)[nH]c1=O	i	i	i	i	0.71
O=C(Nc1ccc2c(c1)OCO2)C1CC(c2ccc(Cl)cc2)=NO1 (configuration not stated)	i	100*	i	i	0.15
O=C(CN1CCN(C(=O)C2CCCO2)CC1)Nc1ccc(Cl)cc1 (configuration not stated)	i	i	i	i	-0.77

Screening results deposited in PubChem by Johns Hopkins Ion Channel Center.
